Measured values reported in PubChem BioAssay (NCI).
This is part of a sample that, as a whole, favours compounds with a hit. Of some 79,000 tested, about 15% had one in any assay. Rule as the data show it: active = growth inhibition above about 70%; inactive = the rest.

Columns and labels:
[1] = NCI Yeast Anticancer Drug Screen. Data for the rad50 strain (AID 155);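 also: 0% = growth of vehicle-only cultures of the same strain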; conditions: S. cerevisiae rad50 strain growth inhibition; at 50.0 µM; hits give high values
How it was run: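 Compounds were tested on a yeast strain with an engineered DNA damage repair alteration; the reported value is growth inhibition normalised to vehicle treatment.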

[2] = NCI Yeast Anticancer Drug Screen. Data for the mec2-1 strain (AID 157); conditions: S. cerevisiae mec2-1 strain, at 50.0 µM, hits give high values
How it was run: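 Cells of the genetically defined mec2-1 yeast strain are incubated with test compound. Inhibition of growth is calculated against vehicle-treated controls.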

[3] = NCI Yeast Anticancer Drug Screen. Data for the sgs1 mgt1 strain (AID 161);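 also: 0% = growth of cultures given vehicle only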; conditions: S. cerevisiae sgs1 mgt1 strain, at 50.0 µM, hits give high values
How it was run: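 Genetically altered yeast, compound exposure, growth inhibition relative to vehicle.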

[4] = NCI Yeast Anticancer Drug Screen. Data for the cln2 rad14 strain (AID 165);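 also: 0% = growth equal to vehicle treated cultures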; conditions: S. cerevisiae cln2 rad14 strain, at 50.0 µM, hits give high values
How it was run: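 The screen exposed genetically defined yeast (cln2 rad14) to test compounds and scored growth inhibition relative to vehicle-treated controls.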

[5] = NCI Yeast Anticancer Drug Screen. Data for the bub3 strain (AID 167); conditions: S. cerevisiae bub3 mutant strain, at 50.0 µM, hits give high values
How it was run: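 Growth of a checkpoint-deficient yeast mutant is measured after compound exposure. Values represent inhibition relative to vehicle.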

[6] = NCI Yeast Anticancer Drug Screen. Data for the mlh1 rad18 strain (AID 175); conditions: S. cerevisiae mlh1 rad18 strain growth inhibition; at 50.0 µM; hits give high values
How it was run: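 Compound-treated yeast growth, normalised to vehicle controls. Strain bears defined DNA repair mutations.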

Measured: growth inhibition

COc1ccccc1C(=O)C(CN(C)C)CN(C)C
inactive: [1] -2.5% | [2] -19.2% | [3] 6.65% | [4] 15.3% | [5] -23.3% | [6] 13.7%

CCCc1cccc[n+]1CC(=O)c1ccccc1
inactive: [1] 5.65% | [2] 11.1% | [3] 4.95% | [4] -51.5% | [5] 25.4% | [6] -1.65%

COc1ccc(OC)c(NC(=O)CCCC(=O)C(C#N)c2c(Cl)cccc2Cl)c1 (stereo unspecified)
inactive: [1] 8.6% | [2] 5.5% | [3] -5.7% | [4] -8.05% | [5] 9.2% | [6] -3.5%

O=C1CSC(c2c[nH]c3ccccc23)N1c1cccc([N+](=O)[O-])c1 (stereo unspecified)
inactive: [1] -61.2% | [2] -39.5% | [3] -59.9% | [4] -0.7% | [5] -59% | [6] -39%

Cn1cnc([N+](=O)[O-])c1Sc1nc(N)nc2c1ncn2C1OC(CO)C(O)C1O (stereo unspecified)
inactive: [1] -9.3% | [2] 20.3% | [3] 15.6% | [4] 25.1% | [5] 14.2% | [6] -8.5%

COC(=O)[C@]1(C)CCC[C@@]2(C)[C@H]1CC=C1C=C(C(C)C)CC[C@@H]12
inactive: [1] 50% | [2] 1.15% | [3] 22.8% | [4] 4.6% | [5] -1.95% | [6] 24.4%

Cc1ccnc(NCc2ccccn2)c1
inactive: [1] 6.7% | [2] 3.85% | [3] 17.4% | [4] -0.15% | [5] 1.3% | [6] -1.5%

CCCCCCCCCCCCCCCC(=O)OCC(=O)O
inactive: [1] 14.7% | [2] -16.4% | [3] 23.2% | [4] 10.3% | [5] 15.2% | [6] 1.3%

CC(C)=CC1C(CBr)C1(C)C (stereo unspecified)
inactive: [1] 2.3% | [2] -15.2% | [3] -12.2% | [4] -26.2% | [5] -10.1% | [6] -11%

NCCNC(=O)Cc1cccs1
inactive: [1] 1.5% | [2] -8.5% | [3] -12.4% | [4] -21.6% | [5] 4.45% | [6] -0.8%

O=C(O)C1NCCC1Oc1ccccc1 (stereo unspecified)
inactive: [1] -3.9% | [2] -3.7% | [3] -16% | [4] -12.8% | [5] -1.5% | [6] 2.65%

[Cl][Pt+2][Cl].[NH-]C1CCC1.[NH2-]
inactive: [1] 3.25% | [2] -3.5% | [3] -3.85% | [4] 18.4% | [5] -16.1% | [6] -66.6%

CC(C)(C)C(=O)C[n+]1ccccc1
inactive: [1] 3.85% | [2] -6.45% | [3] 8.45% | [4] -15% | [5] 5.35% | [6] 15.2%

O=P(O)(OCC(Br)CBr)OCC(Br)CBr (stereo unspecified)
inactive: [1] -12.4% | [2] -7.05% | [3] 11.2% | [4] -45% | [5] 1.75% | [6] 23.8%

O=C(O)/C=C/C(=O)Nc1cc2c(cc1Br)-c1ccccc1C2O (stereo unspecified)
inactive: [1] -2.75% | [2] 12.5% | [3] 14.3% | [4] 14.1% | [5] 1.25% | [6] 34%

Cn1cc(Cc2ccc(-c3ccccc3)cc2)c(=O)c(Cc2ccc(-c3ccccc3)cc2)c1
inactive: [1] 30.6% | [2] 6.75% | [3] -2.9% | [4] 12.5% | [5] 3.9% | [6] 27.8%

COC(=O)CC#N
inactive: [1] -13.3% | [2] 4.9% | [3] 10.1% | [4] -2.75% | [5] -1.2% | [6] -13.3%

COc1cccc(NC(=O)N/C(=C/c2ccc(N(CCC#N)CCC#N)cc2)NC(=O)c2cc([N+](=O)[O-])ccc2Cl)c1
inactive: [1] 30.8% | [2] 16% | [3] -3.15% | [4] -10.1% | [5] -6.8% | [6] 36.5%

CCOC(=O)CC(C)(O)c1ccccc1 (stereo unspecified)
inactive: [1] -12.2% | [2] -0.55% | [3] 23.4% | [4] -17.4% | [5] 12.3% | [6] 0.15%

CNn1c(-c2ccc(C)cc2)n[nH]c1=O
inactive: [1] 8.95% | [2] 0.25% | [3] -5.95% | [4] 4.15% | [5] 18.7% | [6] 19.9%

COC(=O)c1ccccc1-c1ccccc1C(=O)OC
inactive: [1] 7.75% | [2] 18.1% | [3] 10.8% | [4] 25.8% | [5] 15.4% | [6] 13.7%

NCc1ccccc1
inactive: [1] -2.5% | [2] 7.75% | [3] -2.2% | [4] -41.4% | [5] -18.9% | [6] -3.85%

O=c1[nH]nc(Cc2ccc(Cl)cc2)n1O
inactive: [1] 3.3% | [2] 5.3% | [3] 0.1% | [4] -26.6% | [5] -13.5% | [6] 1.65%

COc1ccc(NC(=O)CC(=O)n2nc(C)c(N=Nc3ccccc3C(=O)O)c2C)cc1
inactive: [1] 8.6% | [2] 10.6% | [3] -6.05% | [4] -42.5% | [5] -1.35% | [6] 15.3%

Nc1nc(N)nc(-c2ccccc2NC(=O)c2ccccc2N)n1
inactive: [1] 2.15% | [2] 14.3% | [3] -0.25% | [4] 8.5% | [5] 6.85% | [6] 18%

N#CC(C#N)=CNC(=S)c1ccncc1
inactive: [1] -21.1% | [2] -33.6% | [3] -19.6% | [4] 6.7% | [5] -4.85% | [6] -24.2%

CCOC1(c2ccccc2)c2ccccc2C(C)(C)c2ccccc21
inactive: [1] 0.8% | [2] 12.3% | [3] 42% | [4] 4.2% | [5] 14.9% | [6] -5.2%

CCc1nc(N)nc(C(=O)NCCNC(=O)c2nc(N)nc(CC)c2C)c1C
inactive: [1] -38.1% | [2] -14.2% | [3] -11.6% | [4] -16.7% | [5] -13.4% | [6] -45.5%

O=C(O)Cc1cc(Cl)ccc1Cl
inactive: [1] -4% | [2] 8.85% | [3] 8.7% | [4] -2.55% | [5] -1.2% | [6] -9.05%

C#CCN(CC#C)C(=O)Nc1ccc(Cl)cc1
inactive: [1] -33.5% | [2] -21.4% | [3] -11.2% | [4] -47% | [5] -16.2% | [6] 3.45%

CCOC(=O)c1nc2ccc(C(F)(F)F)cc2nc1Nc1ccc(OC)c(OC)c1
inactive: [1] -16.7% | [2] -11.9% | [3] -15.7% | [4] -6.15% | [5] -17.4% | [6] -8.75%

Nc1nnc(N)c2nc(-c3ccccc3)c(-c3ccccc3)nc12
inactive: [1] 10.4% | [2] 16.4% | [3] 28.1% | [4] -14.8% | [5] 8.15% | [6] 20.9%

COc1ccc(OC)c2c3c([nH]c12)C(=O)Nc1nc(N)nc(N)c1C3
inactive: [1] 42.9% | [2] 19.9% | [3] 30.4% | [4] 21.8% | [5] 31.9% | [6] 40.5%

C[C@H](NC(=O)n1c2ccccc2c2ccccc21)C(=O)O
inactive: [1] 2.5% | [2] 5.2% | [3] -20.1% | [4] -5.9% | [5] -1.05% | [6] -2.95%

C=C(C)C(CCC)(C(=O)OCC)C(=O)OCC
inactive: [1] 3.05% | [2] -9.15% | [3] 12.6% | [4] -4.3% | [5] -13.2% | [6] -14.1%

CNC(=O)N(C)COC
inactive: [1] -2.65% | [2] -10.9% | [3] 2.55% | [4] -0.7% | [5] -40.8% | [6] -5.1%

COC(=O)C1CC(=O)c2cc(OC)ccc2C1 (stereo unspecified)
inactive: [1] -1.85% | [2] 2.8% | [3] -7.7% | [4] 6.05% | [5] -7.75% | [6] -27.1%

Cc1ccc(NC(=O)CNc2ccc3c(c2)Cc2ccccc2-3)cc1
inactive: [1] -1.05% | [2] 14.6% | [3] 24.9% | [4] -37.5% | [5] 34.5% | [6] 27.2%

O=S(=O)(Cl)c1ccc(I)cc1
inactive: [1] -5.2% | [2] -21.2% | [3] -12.3% | [4] 22.4% | [5] -2.2% | [6] -20.6%

O=C(/C=C(\N=P(c1ccccc1)(c1ccccc1)c1ccccc1)C(F)(F)C(F)(F)C(F)(F)C(F)(F)C(F)(F)C(F)(F)C(F)(F)F)c1ccccc1
inactive: [1] -16.1% | [2] -13.2% | [3] -17.3% | [4] 0.65% | [5] 14.2% | [6] -3%

O=[N+]([O-])c1nccn1COCCI
inactive: [1] 7.25% | [2] 15.4% | [3] -0.2% | [4] 3.3% | [5] 7.75% | [6] 52.3%
